Assay results taken from PubChem BioAssay (Tox21).
Values without a mark were called inactive. Active and inactive are the calls of the source. Calls follow the shape of the dose curve; as a rule, active = well fitted curve in the direction sought with a large enough effect in the repeat runs; inconclusive = weak or mixed curves; inactive = flat fitted curve, though single readings scatter.
% is scaled to controls: 0 for no effect and ±100 for the full control effect.

Test: qHTS assay to test for compound auto fluorescence at 535 nm (green) in HepG2 cell free culture (AID 720686)
Settings: Cell-free medium, green autofluorescence 485/535 nm; series mostly up to 91.3 µM; fluorescence, % of fluorescein control: at the top concentration
Source text: U.S. Tox21 Program National Center for Advancing Translational Sciences [NCATS] NIH Chemical Genomics Center [NCGC] U.S. Environmental Protection Agency [EPA] National Institutes of Environmental Health Sciences [NIEHS] National Toxicology Program [NTP] U.S. Food and Drug Administration [FDA] Tox21 Assay Overview: Compound auto fluorescence often interferes with screening of the compound library against various biological targets and signaling pathways. Some of these compounds may have fluorophoric properties. Such properties may interfere with the assay outputs resulting in false positives and/or negatives. To decrease such complications and ensure the compound activities are relevant in terms of biological response, the Tox21 10K compound library was screened for auto fluorescence. From the fluorophores used as reporter signals in our screening assays, the auto fluorescence equivalencies of compounds against three fluorophores have been evaluated: Triamterene, Fluorescein and Rose Bengal sodium for blue, green and red fluorescence, respectively. The fluorescence intensities were measured using Excitation/Emission wavelengths at 405/460nm, 485/535nm and 540/590nm for blue, green and red labels, respectively. This assay includes the green fluorescence data.
Tox21 Assay Protocol Summary: 5 uL of culture medium (MEM containing 10% FBS) per well was dispensed into black wall/clear bottom 1536-well plates using a Multidrop Combi Dispenser (ThermoFisher Scientific, Waltham, MA). After 23 nL compound or DMSO vehicle was transferred into assay plate by a pintool work station (Kalypsys, San Diego, CA), fluorescence intensities in the assay plates were measured by an Envision (PerkinElmer, Shelton, CT) plate reader using three labels for measuring blue, green and red fluorescence at […] 460, 535 and 590nm respectively.
In the case of `CC(C)CCCCCCCOP(=O)(Oc1ccccc1)Oc1ccccc1`, the “fluorescence, % of fluorescein control” value is reported as 0.0181%.
In the case of `CCN`, the “fluorescence, % of fluorescein control” value is reported as 0.0185%.
With `COP(=S)(OC)Oc1cc(Cl)c(Br)cc1Cl` the “fluorescence, % of fluorescein control” value was -0.158%.
For `CCC(C)(C)C(=O)OC1=C(c2ccc(Cl)cc2Cl)C(=O)OC12CCCCC2`, the “fluorescence, % of fluorescein control” value was 0.0114%.
For `CC(C)[C@H](C(=O)OC(C#N)c1cccc(Oc2ccccc2)c1)c1ccc(OC(F)F)cc1` (stereo not given in full), the “fluorescence, % of fluorescein control” value was -0.0311%.
For `CC(C)[C@H](C(=O)O[C@H](C#N)c1cccc(Oc2ccccc2)c1)c1ccc(Cl)cc1`, the “fluorescence, % of fluorescein control” value was 0.0694%.
For `CN(C)C1CSSSC1`, the “fluorescence, % of fluorescein control” value was 0.0475%.
With `CC(C)(C)OO` the “fluorescence, % of fluorescein control” value was 0.0851%.
In the case of `N#CSCSC#N`, the outcome is reported as “inactive”.
For `[Cd+2].[Cl-].[Cl-]`, the outcome was “inactive”.
With `CC1(C)CN=C(NN=C(/C=C/c2ccc(C(F)(F)F)cc2)/C=C/c2ccc(C(F)(F)F)cc2)NC1` the “fluorescence, % of fluorescein control” value was -0.0686%.
In the case of `CC(C)(O)c1cnn2c(-c3ccc(F)c(-c4c(F)cccc4C#N)c3)cnc2n1`, the “fluorescence, % of fluorescein control” value is reported as 0.14%.
For `CC(C)CCCCCOC(=O)c1ccccc1C(=O)OCCCCCC(C)C`, the “fluorescence, % of fluorescein control” value was 0.0093%.
In the case of `CC(=O)c1cc(C(C)(C)C)cc2c1CCC2(C)C`, the “fluorescence, % of fluorescein control” value is reported as 0.188%.
In the case of `Cc1c(Cl)c(=O)oc2cc(OP(=O)(OCCCl)OCCCl)ccc12`, the “fluorescence, % of fluorescein control” value is reported as 0.0392% [at 46 µM].
In the case of `C[C@]12CC[C@@H]3c4ccc(OC(=O)N(CCCl)CCCl)cc4CC[C@H]3[C@@H]1CC[C@@H]2O`, the “fluorescence, % of fluorescein control” value is reported as -0.0122% [at 46 µM].
In the case of `O=C/C(Cl)=C(/Cl)C(=O)O`, the outcome is reported as “inactive”.
For `CC(C)N1C(=O)N(c2ccccc2)CSC1=NC(C)(C)C`, the “fluorescence, % of fluorescein control” value was -0.0699%.
In the case of `ClC(Cl)=C(c1ccc(Cl)cc1)c1ccc(Cl)cc1`, the outcome is reported as “inactive”.
In the case of `CCCCCCCCCCCCCCCC[n+]1ccccc1`, the outcome is reported as “inactive”.
In the case of `CCOCCOC(C)=O`, the “fluorescence, % of fluorescein control” value is reported as -0.206%.
With `CC(=O)[O-].CC(=O)[O-].O.O.[Cd+2]` the “fluorescence, % of fluorescein control” value was 0.196%.
In the case of `FC(F)(F)c1cccc(C2=CCN(CCc3ccc4ccccc4c3)CC2)c1`, the “fluorescence, % of fluorescein control” value is reported as 0.019% [at 46 µM].
For `O=S(=O)(c1ccc(Cl)cc1)c1ccc(Cl)cc1`, the “fluorescence, % of fluorescein control” value was -0.112% [at 95.7 µM].
With `CCOC(=O)C1(c2ccccc2)CCN(CCC(C#N)(c2ccccc2)c2ccccc2)CC1` the outcome was “inactive”.
In the case of `[Hg+2].[I-].[I-]`, the “fluorescence, % of fluorescein control” value is reported as -0.0546%.
In the case of `C[C@H]1O[C@@H](O[C@H]2[C@@H](O)C[C@H](O[C@H]3[C@@H](O)C[C@H](O[C@H]4CC[C@@]5(C)[C@H](CC[C@@H]6[C@@H]5CC[C@]5(C)[C@@H](C7=CC(=O)OC7)CC[C@]65O)C4)O[C@@H]3C)O[C@@H]2C)C[C@H](O)[C@@H]1O`, the outcome is reported as “inactive”.
In the case of `CC(=O)C(Cl)(Cl)Cl`, the “fluorescence, % of fluorescein control” value is reported as -0.329%.
In the case of `CCCCN(CCCC)C(=S)[S-].CCCCN(CCCC)C(=S)[S-].[Zn+2]`, the outcome is reported as “inactive”.
In the case of `CC1(C)CC/C(=C/c2ccc(Cl)cc2)C1(O)Cn1cncn1` (stereo not given), the “fluorescence, % of fluorescein control” value is reported as -0.147%.
For `CCN(CC)c1c([N+](=O)[O-])cc(C(F)(F)F)c(N)c1[N+](=O)[O-]`, the “fluorescence, % of fluorescein control” value was 0.189%.
For `COC12CC[C@@]3(C[C@@H]1C(C)(O)C(C)(C)C)[C@H]1Cc4ccc(O)c5c4[C@@]3(CCN1CC1CC1)[C@H]2O5` (stereo not given in full), the “fluorescence, % of fluorescein control” value was -0.0084%.
For `CCOc1cc(C(C)(C)C)ccc1C1COC(c2c(F)cccc2F)=N1` (stereo not given), the “fluorescence, % of fluorescein control” value was 0.109%.
With `CC(C)OS(C)(=O)=O` the “fluorescence, % of fluorescein control” value was -0.0004%.
For `BrC(Br)Br`, the “fluorescence, % of fluorescein control” value was 0.0569%.
In the case of `CCCN(CCC)c1c([N+](=O)[O-])cc(S(N)(=O)=O)cc1[N+](=O)[O-]`, the “fluorescence, % of fluorescein control” value is reported as -0.199% [at 95.7 µM].
With `Nc1ccc(Cc2ccc(N)c(Cl)c2)cc1Cl` the “fluorescence, % of fluorescein control” value was -0.0695%.
In the case of `O=c1[nH]c2ccccc2n1CCCN1CCC(n2c(=O)[nH]c3cc(Cl)ccc32)CC1`, the “fluorescence, % of fluorescein control” value is reported as 0.205% [at 46 µM].
With `CCCCCCCCCBr` the “fluorescence, % of fluorescein control” value was -0.0104%.
`Clc1ccc(CSC(Cn2ccnc2)c2ccc(Cl)cc2Cl)cc1` (stereo not given) gave a fluorescence, % of fluorescein control of -0.107% [at 18.6 µM].
